Compounds with a hit are over-represented: about 2.2% of the library has one in this group of screens.
aSyn rescue: inhibitors of alpha-synuclein toxicity in yeast; Yeast expressing alpha-synuclein, growth rescue, BacTiter-Glo, 24 h; Potency, µM (highest dose often 46.1 µM), inactives show at the top dose growth rescue (activation), most hits filed as activators; 370,000 tested, 0.14% active; AID 652106; note: % of control where 0% means no effect; nearly all actives have a fitted effect of over 65% in size
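Screening used galactose-induced yeast with toxic alpha-synuclein levels, exposed to compound for 24 hr at 30 deg C. Cell growth, read with BacTiter-Glo luminescence, gave the measured signal.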
TDP-43 yeast inh: inhibitors of TDP-43 toxicity in yeast; AID 652104; TDP-43 expressing yeast growth rescue, BacTiter-Glo, 24 h; Potency, µM (doses to about 46.1 µM), for the others: at the highest dose growth rescue (activation), usual class: activators; 410,000 tested, 1.8% active; note: % of control where 0% means no effect; nearly all actives have a fitted effect of over 50% in size
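Yeast cells expressing TDP-43 under galactose induction are exposed to compounds for 24 hr at 30 deg C. BacTiter-Glo luminescence measures growth, so protective compounds score as activators.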
Abeta yeast res: compounds reversing amyloid beta toxicity in yeast. yeast expressing A-beta42, growth rescue, OD600, 48 h; response scale: 0% DMSO, 100% iron-clioquinol control. Potency, µM (series often up to 46.1 µM), actives largely listed as activators. 410,000 tested, 0.063% active; note: nearly all actives have a fitted effect of over 55% in size
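Yeast growth medium received pinned compounds, then yeast cells expressing toxic A-beta were added; plates incubated at 30 C for 48 hr. Growth read as absorbance at 600 nm, normalized to DMSO and equimolar FeCl3 plus clioquinol controls.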
FUS yeast rescue: rescues growth of FUS-expressing yeast; Potency, µM (series often up to 76.6 µM), most hits filed as activators; S. cerevisiae FUS-expressing, growth rescue, OD600, 24 h; 390,000 tested, 0.24% active;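 note: plate controls were DMSO vehicle for no effect and reference control for full effect; nearly all actives have a fitted effect of over 55% in size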
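Cultures pregrown in 2.5% raffinose medium are shifted to minimal medium containing 2% galactose to express toxic FUS. Compounds are tested at several concentrations. After 24hr at 30C, growth is quantified at 600 nm absorbance.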
Mito fusion yeast: mitochondrial division inhibition or fusion activation; Potency, µM (doses to about 46.1 µM), without a hit: at the top dose growth rescue (activation), most hits filed as activators; S. cerevisiae fusion-defective mutant growth rescue, CellTiterGlo 48 h; 320,000 tested, 0.23% active; AID 485298; note: % of control where 0% means no effect; nearly all actives have a fitted effect of over 45% in size
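Temperature-sensitive fusion-defective S. cerevisiae (e.g. fzo1-1, mgm1-5) were grown with compound in YPEG medium (3% ethanol, 3% glycerol) for 48 hours at 37C. Growth rescue was measured as viability by CellTiterGlo luminescence after 10 minutes at ambient.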
An asterisk follows results filed as active; i = inactive; ? = inconclusive; / = no result given; [ ] = another dose, or the depositor's remark. Calls come from the whole dose curve; as a rule, active = well fitted curve in the direction sought with a large enough effect; inconclusive = small, poorly fitted or top-dose-only effect, or another doubt; inactive = no such curve, though single readings can be large; an effect the other way counts as inactive or inconclusive. Potency is the fitted concentration of half-maximal effect.

SMILES	aSyn rescue	TDP-43 yeast inh	Abeta yeast res	FUS yeast rescue	Mito fusion yeast
COc1ccc(NC(=O)c2ccco2)cc1NC(=O)c1ccc(OC(C)C)cc1	/	14µM*	i	?	/
CCOC(=O)c1ccccc1NC(=O)CN(c1cc(C(F)(F)F)ccc1Cl)S(C)(=O)=O	/	8%	i	i	/
CC(=O)c1ccc(Sc2ccccc2)c([N+](=O)[O-])c1	1%	11µM*	i	i	?
CC1Cc2ccccc2N1C(=O)Cn1cnc2c1c(=O)n(C)c(=O)n2C (stereo not given)	-3%	-37%	i	i	-8%
CN(C(=O)c1cc2c(cc1Br)OCO2)c1cccc2ccccc12	25%	?	i	i	/
CN(C)c1cc(-c2ccc(C#N)cc2)oc(=O)c1Cl	-5%	30%	i	i	-4%
Cc1ccc(NS(=O)(=O)c2cc3c(cc2Cl)NC(=O)CO3)cc1C	/	/	/	i	/
CC1CC1c1ccc(/C=C(\C#N)C(=O)Nc2ccccc2Cl)o1 (stereo not given)	17%	11µM*	i	/	20%
Cc1cc(=O)n2c(C(=O)Nc3ccc(F)c(Cl)c3)c(C(=O)Nc3cccc(C)c3C)sc2n1	/	0%	i	i	/
Cc1cccc(N2CCN(C(=O)Cn3ncc4c3-c3ccccc3OC4)CC2)c1C	/	18µM*	i	?	/
CCCNC(=O)C1=C(C)C(=O)OC12CCC(C)CC2 (stereo not given)	-2%	16%	i	i	-8%
Cc1ccc(CSc2nc3c(c(SCC(=O)O)n2)CCCC3)cc1	8%	35µM*	i	i	6%
COc1ccc(OCC(=O)Nc2ccc(N3CCN(Cc4ccccc4F)CC3)cc2)cc1	-6%	13%	i	i	-22%
CC1(C)C(C(=O)OCC(Cl)(Cl)Cl)N2C(=O)C(NC(=O)Cc3ccccc3)C2S1=O (stereo not given)	-3%	-6%	i	i	-2%
O=C(Nc1ccc(Br)c(C(F)(F)F)c1)c1ccccc1	-26%	8.9µM*	i	/	22µM*
COc1ccc(Cl)cc1-n1cc(-c2ccccc2)nc1SCC(=O)Nc1ccc(C)cc1	/	0%[9.22 µM]	i	i	/
O=C(O)CN(c1cccc(C(F)(F)F)c1)S(=O)(=O)c1ccccc1	-4%	-10%	i	i	5%
Fc1ccc(-c2csc(Nc3ccccn3)n2)c(F)c1	-2%	?	?	i	-9%
COc1cccc(/C(C)=N/NS(=O)(=O)c2ccc(Cl)cc2)c1	1%	-13%	i	i	2%
CCN(CC)c1ccc(NS(=O)(=O)c2cc3[nH]c(=O)c(=O)[nH]c3cc2C)c(C)c1	/	4%	i	i	/
COC(=O)c1ccc2nc(-c3ccc(OC)c(OC)c3)c(Cc3cccc(F)c3)n2c1	24%	35µM*	i	i	/
COCCNc1ncnc2c1ncn2[C@H]1CN(Cc2ccncc2)C[C@@H](CO)O1	-10%	2%	i	i	/
O=C(C[n+]1cccc(Br)c1)c1ccc2ccccc2c1	0%	/	/	/	/
COc1ccc(C(C)(O)c2nc(-c3ccc(OC)c(OC)c3)cs2)cc1 (stereo not given)	22%	?	i	i	/
CC(=O)N(c1ccc2oc(=O)sc2c1)S(=O)(=O)c1cccs1	-2%	25%	i	28µM*	-1%
SMILES	aSyn rescue	TDP-43 yeast inh	Abeta yeast res	FUS yeast rescue	Mito fusion yeast
COc1cc(-c2ccc3oc(-c4ccsc4)c(C#CC4(O)CCCCC4)c3c2)cc(OC)c1OC	-1%	28%	i	i	/
O=C(Nc1ccc(Cl)cc1)c1csc(COCCO)n1	-5%	20%	i	i	/
CCN(c1ncnc2c1cnn2-c1cc(Cl)ccc1C)C1CCCCC1	/	-10%	i	i	/
CC1CCC(C(O)(C(=O)O)C2CCCCC2)CC1C (stereo not given)	14%	18µM*	i	/	/
CC1=C(C(=O)N(C(C)C)C(C)C)CC(CC(=O)NCc2cccc3ccccc23)C(=O)N1Cc1ccc(C(C)(C)C)cc1 (stereo not given)	?	5%	i	6.3µM*	/
COc1ccc(-c2csc(C(C)(O)c3ccc(OC)cc3)n2)cc1 (stereo not given)	6.3µM*	0%	?	i	/
Fc1ccc(N/N=C/c2ccc(N3CCOCC3)cc2)c(F)c1	13%	18µM*	i	i	1%
O=C(Nc1ccccc1N1CCOCC1)c1ccc([N+](=O)[O-])o1	-16%	10%	i	i	-1%
Cc1c(NC(=O)C2CCCN(S(=O)(=O)c3ccc(C(C)(C)C)cc3)C2)c(=O)n(-c2ccccc2)n1C (stereo not given)	/	/	/	i	/
Cc1ccc(Cn2c(=O)n(-c3cccc(C(F)(F)F)c3)c(=O)c3c(C)c(C)sc32)c(C)c1	/	14%	i	i	/
O=Cc1ccc(OC(=O)/C=C/c2ccccc2)cc1	25%	18µM*	i	i	12%
Cc1ccc(S(=O)(=O)N2CCN(c3nc(C(N)=O)nc4ccccc34)CC2)cc1	1%	/	/	/	/
CC(C)(C)c1cc(NS(=O)(=O)c2ccc3c(c2)OCCO3)on1	-2%	13µM*	?	i	-6%
CCn1c2ccccc2c2nnc(SCc3ccccc3)nc21	-18%	25µM*	i	i	16µM*
Cc1ccc(C(C)C)c(OCC(=O)Nc2cccc(-c3nc4ncccc4o3)c2)c1	/	22µM*	i	i	/
CCOc1ccc(NC(=O)C2=C(C)C(=O)OC23CCC(C)CC3)cc1 (stereo not given)	6%	20µM*	?	i	-6%
O=S(=O)(c1ccc2ccccc2c1)N1CCN(c2ccc(O)cc2)CC1	?	11µM*	i	i	/
Cc1cccc(Cc2c(C)nc3nc(SCc4cccc(F)c4)nn3c2C)c1	/	-18%	i	?	/
COCCCNC(=O)C[C@H]1C[C@H](C(=O)N(C(C)C)C(C)C)[C@@]2(C)c3[nH]c4ccc(Cl)cc4c3CCN2C1=O	-1%	-2%	i	i	/
O=C(Nc1nc(-c2ccccc2)c(-c2ccccc2)o1)c1ccc(F)cc1	?	?	11µM*	i	-6%
NC(=S)NN=Cc1nccc2c(C(F)(F)C(F)(F)C(F)(F)F)cccc12	7.1µM*	?	i	i	/
C/C(=N\O)C(=O)C(CN1CCCCC1)CN1CCCCC1	14µM*	-29%	i	i	-9%
COc1c(C)cc(Br)cc1C(=O)Nc1cccc(-c2nc3ncccc3o2)c1	1%	13µM*	i	i	19%
CC(=O)Nc1ccc(S(=O)(=O)N(C)CC(=O)N/N=C/c2ccncc2)cc1	1%	-1%	i	i	22µM*
COc1ccc(/C=C2\NC(=S)N(CC3CCCO3)C2=O)c(OC)c1C (stereo not given)	-1%	13µM*	i	i	2%
O=C(O)c1ccc2c(c1)C(=O)N([C@H](Cc1ccc3ccccc3c1)C(=O)O)C2=O	/	/	/	/	1%
C(/Oc1ccccc1)=C1\Nn2c(nnc2-c2cc(-c3ccccc3)n[nH]2)S1	5%	/	/	/	/

Screening results from PubChem.
